Bioassay records as filed in PubChem.
Hits are enriched below; roughly 7% of the tested compounds scored in any of these assays.
ATXN2 expr inh: Primary qHTS for Inhibitors of ATXN expression | 0.72% of 360,000 active | HEK-293 ATXN2-luciferase reporter, luminescence, 24 h | Potency, µM (highest dose often 57 µM), without a hit: top-dose activity change, negative = inhibition, usual class: inhibitors; note: potency is the fitted concentration of half-maximal effect; % is set by controls: 0 for no effect and ±100 for the full control effect; nearly all actives have a fitted effect of over 55% in size
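qHTS (up to 57 uM final) was run with 24 h compound exposure of reporter cells at 37 °C. Each well was multiplexed: SteadyGlo luminescence measured ATXN2-luciferase expression after a fluorogenic Gly-Phe-AFC viability readout (25 uM final).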
IL-1B inflam inh: qHTS for Inhibitors of Inflammasome Signaling: IL-1-beta AlphaLISA Primary Screen | activity change, % at 57.5 µM | AID 743279, 2014 | 4.7% of 360,000 active | THP-1 LPS/ATP IL-1B secretion, AlphaLISA, 16 h; stronger effect = lower value; in the data active = activity change below about -50%; inconclusive = mostly about -30% to -49%; note: % is set by controls: 0 for no effect and ±100 for the full control effect
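Secreted IL-1B measured by AlphaLISA bead assay after 16 h compound exposure of THP-1 cells; compounds (final up to 57.5 uM) added 1 h before LPS (250 ng/mL) and ATP (1.25 mM) stimulation; lower signal means less secretion.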
a7 integrin act: qHTS for Activators of Integrin-Mediated Alleviation for Muscular Dystrophy | 0.064% of 350,000 active | Potency, µM (doses to about 38.3 µM), inactives show top-dose activation, hits mostly activators | alpha7betagal myoblasts, beta-gal FDG fluorescence, 48 h | AID 624291, 2012;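 note: potency is the fitted concentration of half-maximal effect; 100% = response of the positive control SU9516; nearly all actives have a fitted effect of over 60% in size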
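Alpha7betagal+/- myoblasts (passage 13) were plated 16-24 hr, then exposed to compounds (1:260 dilution of DMSO stock) for 48 hours at 37C. After MPER lysis, β-galactosidase reporter activity was read as FDG fluorescence (ex 480/em 540) after 30 minutes.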
ATXN viability: Viability Counterscreen for Primary qHTS for Inhibitors of ATXN expression; S2 cells (HEK-293 line with an ATXN2-luciferase reporter) viability, CellTiter-Fluor protease fluorescence, 24 h; Potency, µM (series often up to 56.7 µM), actives largely listed as cytotoxic; 0.49% of 400,000 active; AID 651635, 2014; note: potency is the fitted concentration of half-maximal effect; nearly all actives have a fitted effect of over 40% in size
D3 antag: qHTS of D3 Dopamine Receptor Antagonist: qHTS; AID 652054, 2013; 2.5% of 360,000 active; D3R cells, DiscoveRx beta-arrestin luminescence, antagonist mode; stronger effect = lower value; D(3) dopamine receptor (Homo sapiens), P35462; max response, negative = inhibition, %; in the data active = max response below about -50%; inconclusive = no clear call, values can overlap the other calls; note: % is set by controls: 0 for no effect and ±100 for the full control effect
Target sequence (P35462 whole entry, looked up): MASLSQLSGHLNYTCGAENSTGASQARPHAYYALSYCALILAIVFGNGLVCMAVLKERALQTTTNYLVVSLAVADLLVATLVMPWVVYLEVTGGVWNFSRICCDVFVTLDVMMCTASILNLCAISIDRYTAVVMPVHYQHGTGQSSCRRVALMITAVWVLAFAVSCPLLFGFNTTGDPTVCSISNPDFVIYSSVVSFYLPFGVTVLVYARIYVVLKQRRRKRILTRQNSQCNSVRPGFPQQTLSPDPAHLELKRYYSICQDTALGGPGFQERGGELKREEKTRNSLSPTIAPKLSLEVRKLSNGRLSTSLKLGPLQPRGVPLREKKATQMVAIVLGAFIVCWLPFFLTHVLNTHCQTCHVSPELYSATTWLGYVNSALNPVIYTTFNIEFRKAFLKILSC
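Cells expressing the human receptor were seeded at 1500 cells/well, incubated overnight at 37 degrees C in 5% CO2, then exposed to library compounds with dopamine controls for 90 minutes at 37 degrees C before luminescent detection.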
D3 ag: qHTS of D3 Dopamine Receptor Agonist: qHTS; D(3) dopamine receptor (Homo sapiens), P35462; D3R DiscoveRx beta-arrestin cells, luminescence, 90 min; max activation, %; 0.58% of 410,000 active; AID 652048, 2013; in the data active = max activation above about 30%; note: 0% is about no effect
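Agonist-mode cell screen: cells plated at 1500/well and incubated overnight at 37 °C, then exposed to library compounds for 90 min at 37 °C. Detection reagent was added for 30–60 min at room temperature, and luminescence was read.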
Numbers without * were called inactive; [ ] = dose if it differs, or a comment. Unless noted, calls come from the whole dose curve; as a rule, active = well fitted curve in the direction sought with a large enough effect; inconclusive = small, poorly fitted or top-dose-only effect, or another doubt; inactive = no such curve, though single readings can be large; an effect the other way counts as inactive or inconclusive.

What do the screens show for `CCOC(=O)C1=C(C)NC(=O)NC1c1ccc(Br)s1` (centres undefined)?
ATXN2 expr inh: -4.8%; IL-1B inflam inh: -11.4; a7 integrin act: 0.0%; ATXN viability: inactive; D3 antag: 0.6; D3 ag: 3.1

Results for OC(COc1ccc2c(c1)OCO2)CN1CCc2ccccc2C1 (centres undefined) ?
ATXN2 expr inh: -5.9%; IL-1B inflam inh: inconclusive; a7 integrin act: -17.2%; ATXN viability: inactive; D3 antag: -78.1*; D3 ag: -34.9

Results for COc1cc(C)nc(N2CCC(C(=O)NCC3CCCO3)CC2)n1 (centres undefined) ?
ATXN2 expr inh: 5.3%; IL-1B inflam inh: -4.9; a7 integrin act: 18.6%; ATXN viability: inconclusive; D3 antag: -15.8; D3 ag: -16.0

What do the screens show for `CC(C)c1ccc(/C=C/C(=O)N2CCc3ccccc3C2)cc1`?
ATXN2 expr inh: 2.3%; IL-1B inflam inh: -10.9; a7 integrin act: 9.6%; ATXN viability: inactive; D3 antag: -0.4; D3 ag: 8.2

How did COC(=O)c1ccccc1N=Nc1c(N)n[nH]c1N do in these assays?
ATXN2 expr inh: -11.2%; IL-1B inflam inh: -60.0*; a7 integrin act: 14.9%; ATXN viability: inconclusive; D3 antag: 23.3; D3 ag: 6.4

How did Cc1ccc(-c2csc(N3CCN(CCCn4c(C(F)(F)F)nc5ccccc54)CC3)n2)cc1 do in these assays?
ATXN2 expr inh: -25.5%; IL-1B inflam inh: 28.8; a7 integrin act: -16.8%; ATXN viability: inconclusive; D3 antag: 0.0; D3 ag: -19.4

Results for CCOC(=O)/C=C1\SCC(=O)N1CC(=O)NCc1cccc(Cl)c1 ?
ATXN2 expr inh: -13.2%; IL-1B inflam inh: 20.6; a7 integrin act: 14.4%; ATXN viability: inactive; D3 antag: 25.8; D3 ag: 7.6

How did CCN(CC)c1cc(C)c2cc(NC(=O)c3ccc(Br)o3)ccc2n1 do in these assays?
ATXN2 expr inh: inconclusive; IL-1B inflam inh: -65.8*; a7 integrin act: -24.1%; D3 antag: 14.8; D3 ag: -3.4

Results for O=C(CSc1nnc2c3ccccc3c3ccccc3c2n1)Nc1ccccc1F ?
ATXN2 expr inh: inconclusive; IL-1B inflam inh: 2.1; a7 integrin act: -19.9%; ATXN viability: 14.1µM*; D3 antag: 1.6; D3 ag: 3.2

What do the screens show for `O=C1/C(=C/c2ccco2)SC(=S)N1CC1CCCO1` (centres undefined)?
ATXN2 expr inh: 10.8%; a7 integrin act: -4.0%; ATXN viability: inactive; D3 antag: -0.6; D3 ag: 11.9

How did CC(C)C(CCNC1CCN(C)CC1)c1ccc(Cl)cc1 (centres undefined) do in these assays?
ATXN2 expr inh: inconclusive; IL-1B inflam inh: -51.5*; a7 integrin act: -72.8%; ATXN viability: inconclusive; D3 antag: -13.5; D3 ag: -3.4

Results for OCC(CO)N[C@H]1C[C@](O)(CO)[C@@H](O)[C@H](O)[C@H]1O ?
ATXN2 expr inh: 6.2%; ATXN viability: inactive; D3 ag: 5.8

How did CC1(C)CC(=O)C(C(=O)Cc2ccccc2[N+](=O)[O-])C(=O)C1 do in these assays?
ATXN2 expr inh: 7.1%; IL-1B inflam inh: -1.7; a7 integrin act: 28.8%; ATXN viability: inactive; D3 antag: -1.2; D3 ag: 2.4

Results for CC[C@@H]1C(c2ccc(F)cc2)=NN(c2ccc(Br)cc2)[C@H]1C(=O)N1CCOC1=O ?
ATXN2 expr inh: inconclusive; IL-1B inflam inh: -73.6*; a7 integrin act: -2.8%; ATXN viability: inactive; D3 antag: 13.7; D3 ag: 13.8

What do the screens show for `COc1nc(OC)nc(Oc2ccc(Cl)cc2[N+](=O)[O-])n1`?
ATXN2 expr inh: 3.5%; IL-1B inflam inh: -2.9; a7 integrin act: -29.9%; ATXN viability: inactive; D3 antag: 5.5; D3 ag: -5.1

Results for COc1ccc(C(CNC(=O)c2ccc(Cl)c(NC(=O)c3cccs3)c2)N2CCCC2)cc1 (centres undefined) ?
ATXN2 expr inh: 2.9%; IL-1B inflam inh: inconclusive; a7 integrin act: -16.8%; ATXN viability: inconclusive; D3 antag: -68.4*; D3 ag: -30.1

How did Cc1cccc(OCCCCCN2CCOCC2)c1 do in these assays?
ATXN2 expr inh: 7.0%; IL-1B inflam inh: 17.5; a7 integrin act: 2.0%; ATXN viability: inactive; D3 antag: inconclusive; D3 ag: -10.2

Results for COc1ccc(OC)c(-c2csc(N(C)C(=O)c3ccco3)n2)c1 ?
ATXN2 expr inh: -19.1%; IL-1B inflam inh: -23.2; a7 integrin act: inconclusive; ATXN viability: 35.5µM*; D3 antag: 14.6; D3 ag: -1.7

What do the screens show for `CCC(=O)Nc1nnc(-c2cccs2)s1`?
ATXN2 expr inh: 35.3%[11.3 µM]; IL-1B inflam inh: 24.8; a7 integrin act: 0.0%; ATXN viability: inactive; D3 antag: 11.3; D3 ag: -2.7

How did CCc1ccccc1NC(=O)c1ccc(-n2c(C)ccc2C)cc1 do in these assays?
ATXN2 expr inh: 9.1%; IL-1B inflam inh: -83.2*; a7 integrin act: -54.5%; ATXN viability: inconclusive; D3 antag: -19.4; D3 ag: 1.5

Results for O=C(COC(=O)C1CC(O)CN1S(=O)(=O)c1ccc(Cl)cc1)c1ccccc1 (centres undefined) ?
ATXN2 expr inh: -6.7%; IL-1B inflam inh: 7.2; a7 integrin act: -8.8%; ATXN viability: inactive; D3 antag: 11.2; D3 ag: 4.8

What do the screens show for `NC(=O)c1cc(Cl)ccc1OCC(=O)N1CCCc2ccccc21`?
ATXN2 expr inh: 33.3%; IL-1B inflam inh: -6.2; a7 integrin act: 16.7%; ATXN viability: inactive; D3 antag: 7.1; D3 ag: 24.8

What do the screens show for `Cc1[nH][nH]c(=O)c1C(c1ccccc1[N+](=O)[O-])C(C#N)C#N` (centres undefined)?
ATXN2 expr inh: 30.4%; IL-1B inflam inh: -145.6*; a7 integrin act: -29.7%; ATXN viability: inconclusive; D3 antag: -17.8; D3 ag: -1.9

How did O=C(Nc1ccc(N2CCN(C(=O)c3ccccc3)CC2)c(Cl)c1)c1ccco1 do in these assays?
ATXN2 expr inh: -34.5%; IL-1B inflam inh: -79.5*; a7 integrin act: -14.3%; ATXN viability: inactive; D3 antag: 18.2; D3 ag: 4.8

How did Cc1[nH]nc2c1C(C1CC=CCC1)C(C#N)=C(N)O2 (centres undefined) do in these assays?
ATXN2 expr inh: 12.6%; IL-1B inflam inh: -112.3*; a7 integrin act: 11.0%; ATXN viability: inactive; D3 antag: -6.6; D3 ag: -4.3

Results for COCC(=O)Nc1nc(-c2ccc(-c3ccccc3)cc2)cs1 ?
ATXN2 expr inh: 51.1%; IL-1B inflam inh: -17.8; a7 integrin act: -36.3%; ATXN viability: inactive; D3 antag: 0.0; D3 ag: 1.9
